The results in this text go back to PubChem BioAssay (NCATS).

What all share (assay): qHTS profiling for inhibitors of Plasmodium falciparum proliferation (AID 504749); note: nearly all actives have a fitted effect of over 60% in size
Holding throughout (details): P. falciparum in erythrocytes, SYBR Green DNA, 72 h; series mostly up to 28.7 µM
For orientation: Quantitative high-throughput screening tests each substance at several concentrations.

One experiment has as its system CP192. In short, it runs like this: (§1)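 Readout was DNA-dye fluorescence from lysed cultures, ex 485/em 535 nm. Parasitized red cells had grown 72 h with compound; data scaled between 0.29 uM artemisinin and DMSO wells and corrected using vehicle-only plates.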
In a further experiment the test system is CP201. In short, it runs like this:
as §1

The next experiment relates to CP211. In short, it runs like this:
as §1

The next experiment concerns CP217. In outline: as §1
Another experiment deals with CP238. In outline: as §1
The next experiment has as its system CP247. In short, it runs like this: as §1
In another experiment the test system is CP250. In short, it runs like this: as §1
For a further experiment, the system named is CP252. In short, it runs like this: as §1
The next experiment has as its system CP256. In outline: as §1
A further experiment has as its system CP262. In outline: as §1
A further experiment deals with CP265. In outline: as §1
Another experiment has as its system CP266. In short, it runs like this:
as §1

Another experiment deals with CP268. In short, it runs like this:
as §1

The next experiment relates to CP269. In outline:
as §1

The next experiment concerns CP194. In short, it runs like this: as §1
The test system of the next experiment is CP215. In short, it runs like this:
as §1

A further experiment relates to CP237. In short, it runs like this:
as §1

A further experiment deals with CP260. In short, it runs like this: as §1
For the next experiment, the system named is CP286. In outline: as §1

SMILES strings stand for the structures. Records with an inconclusive call do not appear. Activity calls are given as the source filed them. Calls come from the whole dose curve; as a rule, active = well fitted inhibition curve with a large enough effect; inconclusive = small, poorly fitted or top-dose-only effect; inactive = flat fitted curve, though single readings scatter.
Potency is the fitted concentration of half-maximal effect.

Regarding `CC(=O)c1ccc2c(c1)N(CCCN1CCC(CCO)CC1)c1ccccc1S2`, the Potency result in the experiment with CP192, in the experiment on CP201, in the experiment with CP211, in the experiment with CP217, in the experiment on CP238 and in the experiment on CP247 was “inactive” each time. Also, the Potency result in the experiment with CP250, in the experiment with CP252, with CP256, in the experiment on CP262, in the experiment with CP265 and in the experiment on CP266 was “inactive” each time. Further, the Potency entry in the experiment with CP268 and with CP269 was “inactive” in each case.

Take `C#C[C@]1(O)CC[C@H]2[C@@H]3CCc4cc(OC5CCCC5)ccc4[C@H]3CC[C@@]21C`: the Potency entry in the experiment on CP192, in the experiment with CP194, in the experiment on CP201, in the experiment on CP211, in the experiment with CP215 and with CP217 was “inactive” each time. For the same compound, the Potency entry in the experiment on CP237, in the experiment with CP238, with CP247, with CP250, in the experiment with CP252 and with CP260 was “inactive” each time. Further, the Potency result in the experiment with CP268, with CP269 and with CP286 was “inactive” each time.

As for `CC(Cc1cccc(C(F)(F)F)c1)NCCOC(=O)c1ccccc1` (stereo not drawn), the Potency result in the experiment on CP192, in the experiment with CP201, in the experiment on CP211, with CP215, with CP217 and in the experiment with CP238 was “inactive” each time. Further, the Potency entry in the experiment on CP247, in the experiment on CP250, with CP252, in the experiment on CP256, in the experiment on CP260 and in the experiment on CP262 was “inactive” in each case. The Potency entry in the experiment on CP265, with CP266, in the experiment with CP268, in the experiment with CP269 and in the experiment on CP286 was “inactive” in each case.

Turning to `CC(C)(C)CC(C)(C)c1ccc(OCCOCC[N+](C)(C)Cc2ccccc2)cc1`, the Potency was 4.26 µM (active) in the experiment with CP192; 3.79 µM (active) with CP194; 4.78 µM (active) in the experiment on CP201; 4.26 µM (active) in the experiment on CP211; 5.36 µM (active) in the experiment with CP215; 4.47 µM (active) with CP217. Besides, the Potency in the experiment with CP237 is 2.51 µM (active); in the experiment on CP238 it was 4.47 µM (active); in the experiment on CP247 it was 3.98 µM (active); with CP250, 4.47 µM (active); with CP252, 5.01 µM (active); in the experiment with CP256, 4.47 µM (active). The Potency is 1.41 µM (active) in the experiment on CP260; 4.47 µM (active) in the experiment on CP265; 4.26 µM (active) with CP266; 4.26 µM (active) in the experiment on CP268; 3.79 µM (active) with CP269; 2.24 µM (active) in the experiment on CP286.

Regarding `CN(C)CCOc1ccccc1Cc1ccccc1`, the Potency entry in the experiment with CP192 and in the experiment on CP201 was “inactive” in each case. Also, the Potency with CP237 is 3.16 µM (active); in the experiment on CP238, 7.94 µM (active); in the experiment with CP260, 2.51 µM (active); in the experiment on CP265, 2.24 µM (active).

Take `CCCCCCC[N+](CC)(CC)CCCCc1ccc(Cl)cc1`: the Potency was 2.03 µM (active) in the experiment with CP192; 2.28 µM (active) in the experiment on CP194; 2.56 µM (active) with CP201; 1.44 µM (active) in the experiment on CP211; 2.03 µM (active) in the experiment with CP215; 2.82 µM (active) with CP217. In addition, the Potency with CP237 was 2.82 µM (active); with CP238 it was 2.51 µM (active); with CP247 it was 2.51 µM (active); with CP250 it was 3.16 µM (active); in the experiment on CP252, 2.51 µM (active); with CP256, 2.24 µM (active). The Potency in the experiment on CP260 was 2.24 µM (active); with CP265 it was 2.82 µM (active); in the experiment on CP266 it was 2.56 µM (active); with CP268, 2.56 µM (active); in the experiment on CP269, 1.61 µM (active); with CP286 it was 1.12 µM (active).

With `O=c1c(-c2ccccc2)c1-c1ccccc1`, the Potency is 11.2 µM (active) in the experiment with CP250, 8.91 µM (active) in the experiment on CP260 and 7.94 µM (active) with CP286. Further, the Potency entry with CP262 is “inactive”.

Consider `O=C(N/N=C/c1ccccc1O)c1ccncc1`, for which the Potency in the experiment on CP217 is 8.91 µM (active); with CP238, 8.91 µM (active); in the experiment on CP247, 8.91 µM (active); in the experiment on CP250 it was 10 µM (active); in the experiment on CP252 it was 8.91 µM (active); in the experiment with CP256, 11.2 µM (active). Further, the Potency with CP260 and in the experiment with CP286 was 5.01 µM (active) throughout.

On to `O=C(CCCN1CCC(O)(c2ccc(Br)cc2)CC1)c1ccc(F)cc1`, for which the Potency result in the experiment on CP201, in the experiment with CP211, in the experiment on CP256, with CP262 and in the experiment on CP266 was “inactive” throughout. In the experiment with CP260, the Potency is 3.55 µM (active).

Regarding `COc1cc(-c2ccc(=O)[nH]n2)ccc1OC(F)F`, the Potency entry with CP201, with CP217, with CP250, in the experiment on CP252, with CP266 and in the experiment with CP268 was “inactive” throughout. The Potency result with CP286 is “inactive”. The results for the Potency in the experiment on CP237, with CP256 and in the experiment with CP265 were 0.112 µM (active), 3.16 µM (active) and 0.316 µM (active), respectively.

As for `Clc1ccc2c(c1)CCc1cccnc1C2=C1CCNCC1`, the Potency entry in the experiment on CP247, in the experiment on CP250 and in the experiment with CP256 was “inactive” in each case. The Potency with CP286 was 10 µM (active).

Consider `CCCOC(C(=O)OC1CCN(C)CC1)(c1ccccc1)c1ccccc1`, for which the Potency entry with CP192, with CP201, with CP262 and with CP266 was “inactive” in each case.

`CCOC(=O)c1cccc(N)c1`: the Potency result in the experiment on CP217, in the experiment with CP237, in the experiment with CP238, in the experiment with CP247, in the experiment with CP250 and in the experiment on CP252 was “inactive” throughout. In addition, the Potency entry in the experiment with CP256, in the experiment with CP260, with CP262, in the experiment with CP265 and in the experiment with CP286 was “inactive” in each case.

`c1ccc(-c2ccc(C(c3ccccc3)n3ccnc3)cc2)cc1` (stereo not drawn): the Potency was 10.7 µM (active) in the experiment on CP192; 19 µM (active) in the experiment on CP211; 15.1 µM (active) with CP215; 8.91 µM (active) in the experiment on CP217; 8.91 µM (active) in the experiment with CP237; 7.94 µM (active) in the experiment with CP247. Besides, the Potency in the experiment with CP252 is 10 µM (active). For the same compound, the Potency result in the experiment with CP262 is “inactive”.
